# Laboratory results published in ChEMBL document CHEMBL4513139, “CO-ADD screening of University of Strathclyde (UK) compounds”.
# Screen size: about 21,000 compounds; fewer than 10 showed an effect of 50% or more. Only a sample is shown. Measured potencies and affinities stand elsewhere.
# Test system: Acinetobacter baumannii
# Conditions: Concentration 32 ug.mL-1; ASSAY_TEST Inhibition of Bacterial Growth; detection method Absorption (OD600); MEDIA CAMHB; plate type 384well; NBS; CORNING #3640; time 18 hr
row,Compound,Inhibition
1,Cn1cc(NC(=O)c2cc(NC(=O)c3ccc(/C=C/c4cccc(F)c4)cc3)cn2C)cc1C(=O)NCCN1CCOCC1.O=C(O)C(F)(F)F,5.74%
